IL-1B inflam inh: inflammasome signaling inhibition, IL-1 beta readout; 360,000 compounds, 4.7% hits; AID 743279; THP-1 LPS/ATP IL-1B secretion, AlphaLISA, 16 h; stronger effect = lower value; activity change, % at 57.5 µM; in the data active = activity change below about -50%; inconclusive = mostly about -30% to -49%
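Secreted IL-1B measured by AlphaLISA bead assay after 16 h compound exposure of THP-1 cells; compounds (final up to 57.5 uM) added 1 h before LPS (250 ng/mL) and ATP (1.25 mM) stimulation; lower signal means less secretion.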
TDP1 block: inhibitors of human tyrosyl-DNA phosphodiesterase TDP1; AID 485290; recombinant TDP1, AlphaScreen DNA substrate cleavage; 350,000 compounds, 0.28% hits; Potency, µM (titrated, usually from 130 µM), without a hit: top-dose activity change, negative = inhibition, usual class: inhibitors; also: potency is read from the fitted curve at half-maximal effect; nearly all actives have a fitted effect of over 40% in size
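Recombinant E. coli-expressed Tdp1 (1 nM) preincubated with compound 15 min at RT, then 5'-biotin/3'-phosphotyrosine-FITC DNA substrate (15 nM) added for 5 min. AlphaScreen beads (10 ug/ml) added, 10 min RT; tyrosine-FITC cleavage read as signal loss.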
DT40 TDP1 no CPT: qHTS for Inhibitors of human tyrosyl-DNA phosphodiesterase 1 (TDP1): qHTS in cells in absence of CPT. DT40 Tdp1-/- hTDP1 cells, no CPT, ATP luminescence, 48 h. Potency, µM (doses to about 46.2 µM), for inactives: at the highest dose activity change, negative = growth inhibition, most hits filed as inhibitors. 420,000 compounds, 15% hits. AID 686978, 2013; also: potency is read from the fitted curve at half-maximal effect; nearly all actives have a fitted effect of over 55% in size
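Luminescent ATP content (CellTiter-Glo) served as the growth readout. Knockout chicken DT40 cells expressing human TDP1 were exposed to compounds without camptothecin for a minimum 48 hr at 37 °C.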
Six1-Eya2 inh: blocks human Six1 binding to Eya2 | Q15475+O00167 | activity change, % (concentration not given with the values) | AlphaScreen GST-Six1/His-Eya2 binding, biochemical; stronger effect = lower value | 360,000 compounds, 0.56% hits; in the data active = activity change below about -65%; inconclusive = mostly about -30% to -63%
Target sequence (O00167 whole entry, looked up): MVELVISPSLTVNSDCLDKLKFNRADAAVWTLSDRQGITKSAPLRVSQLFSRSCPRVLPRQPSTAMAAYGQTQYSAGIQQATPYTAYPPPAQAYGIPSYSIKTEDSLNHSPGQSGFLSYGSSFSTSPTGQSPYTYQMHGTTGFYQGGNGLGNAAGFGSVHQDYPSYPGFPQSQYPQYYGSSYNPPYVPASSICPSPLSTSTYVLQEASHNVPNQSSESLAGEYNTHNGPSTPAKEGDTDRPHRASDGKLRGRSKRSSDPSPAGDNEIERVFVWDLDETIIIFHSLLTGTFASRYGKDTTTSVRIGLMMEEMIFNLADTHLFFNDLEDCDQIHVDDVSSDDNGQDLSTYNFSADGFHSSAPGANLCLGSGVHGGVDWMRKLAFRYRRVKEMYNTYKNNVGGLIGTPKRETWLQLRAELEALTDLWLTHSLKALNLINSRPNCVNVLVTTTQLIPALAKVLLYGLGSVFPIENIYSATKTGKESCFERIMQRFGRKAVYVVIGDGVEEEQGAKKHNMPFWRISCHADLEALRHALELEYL
Target sequence (Q15475 whole entry, looked up): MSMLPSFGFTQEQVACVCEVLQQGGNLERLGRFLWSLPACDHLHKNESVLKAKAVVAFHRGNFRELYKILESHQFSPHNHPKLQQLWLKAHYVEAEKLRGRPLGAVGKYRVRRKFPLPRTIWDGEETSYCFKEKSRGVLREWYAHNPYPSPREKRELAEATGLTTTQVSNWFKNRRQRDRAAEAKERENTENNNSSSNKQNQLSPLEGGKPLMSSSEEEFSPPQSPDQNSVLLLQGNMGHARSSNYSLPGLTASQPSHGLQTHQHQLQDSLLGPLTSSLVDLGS
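AlphaScreen with GST-Six1 and His-Eya2 (5X mix: 250 nM and 500 nM), glutathione donor and nickel acceptor beads; buffer 50 mM Tris pH 8.0, 300 mM NaCl, 1 mM TCEP; 1 h at 37 C in the dark.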
TDP1 cell CPT: DT40-hTDP1 cell growth loss with CPT; chicken DT40 Tdp1-/-;hTDP1 cells + 20 nM CPT, ATP luminescence, 48 h; Potency, µM (top dose mostly 46.2 µM), inactives show top-dose activity change, negative = growth inhibition, actives largely listed as inhibitors; 420,000 compounds, 12% hits; also: potency is read from the fitted curve at half-maximal effect; nearly all actives have a fitted effect of over 55% in size
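Chicken DT40 Tdp1-/- cells complemented with human TDP1, 400 cells/well, exposed to compounds plus 20 nM camptothecin for at least 48 h at 37 C; viability read as ATP content by CellTiter-Glo luminescence.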
CtBP-E1A blk: inhibitors of CtBP/E1A interaction. AlphaScreen GST-E1A/His-CtBP binding, 1536-well; stronger effect = lower value. activity change, % (no concentration beside the values). 340,000 compounds, 0.49% hits. AID 651724; in the data active = activity change below about -65%; inconclusive = mostly about -30% to -63%
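Protein mix (5X: 125 nM each GST-E1A, His-CtBP) was incubated with pinned compound 2 h at 37 deg C in dark, in 50 mM Tris pH 8.0 buffer with 300 mM NaCl. Glutathione donor and nickel acceptor beads followed; AlphaScreen signal read after 1 h.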
* marks the source's active call; other numbers are inactive results; ? = inconclusive; / = no result shown; [ ] = remark or other dose. Only some compounds are listed: those with a hit (about 18% of all), similar ones and a draw of the others. Unless noted, calls follow the shape of the dose curve; as a rule, active = well fitted curve in the direction sought with a large enough effect; inconclusive = small, poorly fitted or top-dose-only effect, or another doubt; inactive = no such curve, though single readings can be large; an effect the other way counts as inactive or inconclusive. % is scaled to controls: 0 for no effect and ±100 for the full control effect.

SMILES | IL-1B inflam inh | TDP1 block | DT40 TDP1 no CPT | Six1-Eya2 inh | TDP1 cell CPT | CtBP-E1A blk
CCN(CC)C(=O)[C@@H]1C=C2c3cccc4[nH]cc(c34)C[C@H]2N(C)C1 | / | / | 40.1µM* | / | 40.1µM* | /
Cc1ccsc1-c1nc(CSCC(=O)N2CCC3(CC2)OCCO3)c(C)o1 | -27.2 | 5.1% | 16.4µM* | -0.2 | 23.1µM* | 0.0
COc1ccc(C2=NCC(=S)Nc3ccc(Cl)cc32)cc1OC | 45.0 | / | ? | 0.6 | -12.5% | 7.3
COC(=O)C1=C(c2ccc(OC)c(OC)c2)C[C@@H]2CC[C@H]1N2C(=O)NC(C)C | 13.7 | 0.1% | -19.9% | 2.8 | 9.3% | 4.3
O=C(Nc1cc(C(F)(F)F)cc(C(F)(F)F)c1)c1cccn(Cc2ccccc2Cl)c1=O | / | -5.5% | ? | / | ? | /
Cc1cccc(N2CCN(CCc3ccccc3)CC2)c1C | -14.6 | -3.9% | ? | -6.7 | ? | 6.9
COC(=O)C1=C(c2ccccc2OCc2ccccc2)C[C@@H]2CC[C@H]1N2C(=O)NCc1ccc([N+](=O)[O-])cc1 | -52.6* | 2.0% | ? | -6.3 | 23.1µM* | ?
COc1ccc(CN2CCN(C(=O)Cn3c(=O)oc4cc(Cl)ccc43)CC2)c(OC)c1OC | -29.3 | / | ? | 6.4 | 10.3µM* | /
COc1ccc(N2C(=O)NC(=O)/C(=C\c3ccc([N+](=O)[O-])s3)C2=O)cc1 | ? | -0.6% | ? | ? | 13µM* | -20.7
COc1ccccc1N1CCN(S(=O)(=O)CCNC(=O)CCCc2ccccc2)CC1 | -2.5 | / | 20.6µM* | 2.7 | ? | -3.6
CCN(CC)c1ccc(/C=C2/C(=O)NC(=O)N(Cc3ccco3)C2=O)cc1 | -64.3* | ? | -2.6% | -1.5 | -1.0% | 5.4
COc1ccc(C2N(c3cc(C)on3)C(=O)C3CCCN32)cc1 (centres undefined) | 3.8 | 5.5% | -3.4% | -3.5 | -18.8% | 2.3
CCOc1ccc(C(C)=O)cc1Cn1ccsc1=N | -3.3 | / | -22.4% | 4.2 | -7.0% | 1.6
CC1CN2c3ccc([N+](=O)[O-])cc3CC3(C(=O)N(C)C(=O)N(C)C3=O)C2C(C)O1 (centres undefined) | 32.7 | 0.0% | 1.5% | 4.2 | 18.9% | 3.8
c1ccc2c(c1)sc1ccccc12 | / | -2.8%[56.1 µM] | -26.4% | / | ? | /
O=c1[nH]c2ccccc2n1C1CCN(Cc2ccc(-c3nc4ccccc4nc3-c3ccccc3)cc2)CC1 | 0.0 | / | 14.6µM* | -10.1 | 11.6µM* | -23.7
c1ccc(C(c2ccccc2)c2cccnc2)cc1 | -13.1 | / | ? | 6.7 | -30.0% | 4.5
CCCCOP(=O)(c1ccc(N(C)C)cc1)C(Nc1ccccc1)c1ccccc1 (centres undefined) | -95.6* | 5.6% | 20.6µM* | ? | 14.6µM* | -27.9
CCCCc1nc2ccccc2c(=O)n1-c1cccc(OC)c1 | / | 2.2%[12.3 µM] | 18.4µM* | / | 16.4µM* | /
COc1nc(NC2CCCCC2)nc(NC(C)(C)C)n1 | ? | / | 11.6µM* | 12.1 | ? | 0.0
CC(C)CCOP(=O)(c1ccc(N(C)C)cc1)C(O)c1c(Cl)cccc1Cl (centres undefined) | -16.9 | / | 16.4µM* | -0.5 | ? | /
O=C(NN=Cc1ccc(N(CCCl)CCCl)cc1)C(=O)c1c[nH]c2ccccc12 | -8.9 | / | 14.6µM* | -20.2 | 20.6µM* | -26.0
Cc1ccc(S(=O)(=O)N(C)C)cc1NC(=O)C(C)[N+]12CCN(CC1)CC2 (centres undefined) | 18.2 | 2.7% | 2.3% | 6.3 | 14.4% | /
O=[N+]([O-])c1cc(S(=O)(=O)/N=C(/c2ccccc2)N2CCOCC2)ccc1Cl | ? | 2.6% | ? | 3.6 | ? | /
C[C@@H]1CC2(CCCC[N+]2(C)C)C[C@H]1C | 15.3 | 0.0% | -15.1% | -1.8 | 1.9% | -12.2
SMILES | IL-1B inflam inh | TDP1 block | DT40 TDP1 no CPT | Six1-Eya2 inh | TDP1 cell CPT | CtBP-E1A blk
O=C(N/N=C/c1ccccc1OC(=O)N1CCOCC1)c1cccs1 | 126.0 | 2.5% | 4.61µM* | 0.0 | 4.11µM* | /
O=C(COc1ccc(Cl)cc1)N1CCN(C2CCCC2)CC1 | 6.6 | / | -5.3% | -2.0 | 16.6% | 8.5
Nc1ccc(N=Nc2ccccc2)cc1 | -13.2 | 9.3% | ? | ? | -8.8% | -27.3
COc1cc(C)c(C(=O)CC(=O)c2c(C)cc(OC)cc2C)c(C)c1 | 130.8 | / | 11.6µM* | 17.8 | 14.6µM* | -3.4
O=C(c1cccs1)N1CCC(C(=O)O)(c2ccccc2)CC1 | 28.9 | / | -13.2% | -13.1 | -17.0% | 3.2
CN1C(=O)c2ccccc2Sc2ccc(NC(=O)NCc3ccc(Cl)cc3)cc21 | / | 8.6% | 16.4µM* | / | 23.1µM* | /
CCc1cc(=O)oc2cc(OCC(=O)N3C[C@H]4C[C@@H](C3)c3cccc(=O)n3C4)ccc12 | -6.4 | / | 17.8% | -1.9 | 6.9% | 0.1
COc1ccc(CN2Cc3cnnn3-c3ccccc3C2C)cc1 (centres undefined) | 21.2 | / | 16.4µM* | -0.7 | ? | 2.8
